The values below come from PubChem BioAssay AID1851 (National Center for Advancing Translational Sciences (NCATS), 2009).

Structures are written as SMILES. Out of some 16,000 compounds screened, about 2,600 (16%) were called active. Roughly 20% stayed inconclusive and do not appear here. The call rests on the fitted dose curve; in most records, active means well fitted curve in the direction sought with a large enough effect; inconclusive means small, poorly fitted or top-dose-only effect, or effect the other way; inactive means no such curve, though single readings can be large or run the other way. Only a sample is shown. The source holds several records for some structures; these can differ, active in one and inactive in another. Square brackets hold non-standard residues; d marks the D form. Peptide text beside a SMILES is read from it. * marks the point of attachment. ξ: configuration not given here. Cbz = O=C(OCc1ccccc1)*; ξA = CC(N)C(=O)O
On the % scale 0 is the no-effect control and ±100 the full control effect.

Chain of Cytochrome P450 2D6 (Homo sapiens) (P10635 whole entry, looked up): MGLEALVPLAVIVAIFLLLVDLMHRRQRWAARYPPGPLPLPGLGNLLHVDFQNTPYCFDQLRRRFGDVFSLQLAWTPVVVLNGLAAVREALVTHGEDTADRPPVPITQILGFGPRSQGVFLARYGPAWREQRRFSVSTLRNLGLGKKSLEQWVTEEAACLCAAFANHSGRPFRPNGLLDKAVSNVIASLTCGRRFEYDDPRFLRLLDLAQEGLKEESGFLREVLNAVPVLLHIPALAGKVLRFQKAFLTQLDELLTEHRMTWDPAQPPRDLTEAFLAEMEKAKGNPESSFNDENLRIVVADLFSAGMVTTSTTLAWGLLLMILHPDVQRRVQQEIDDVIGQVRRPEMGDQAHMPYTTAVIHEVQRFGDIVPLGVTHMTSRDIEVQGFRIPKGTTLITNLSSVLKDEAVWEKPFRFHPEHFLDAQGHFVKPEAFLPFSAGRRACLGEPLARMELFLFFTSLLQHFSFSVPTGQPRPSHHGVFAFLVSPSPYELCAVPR

The assay addresses Cytochrome P450 2D6 (Homo sapiens) (UniProt P10635). The assay can be described thus: Cytochrome panel assay with activity outcomes. Particulars: recombinant CYP, pro-luciferin dealkylation, luminescence, p450-cyp2d6; series mostly up to 57.1 µM.
The term AC50 denotes the concentration giving half of the maximal activity seen. For `COc1cccc(C2C3=C(CC(C)(C)CC3=O)OC(N)=C2[N+](=O)[O-])c1` (stereo not given), the AC50 result was “inactive”.
Same read-out and setting: for `CC(C)c1ccc(CNc2cc(N3CCCC3)ccc2[N+](=O)[O-])cc1` the value was “inactive”; for `N#Cc1ccc(-c2ccc(F)cc2)nc1Sc1ccccc1`, “inactive”.
Same read-out and setting: next, `CC(=O)Nc1ccc(S(=O)(=O)N=S(C)C)cc1`: “inactive”; `COC(=O)[C@@]1(Cc2ccc(F)cc2)[C@H]2c3cc(C(=O)N4CCCC4)n(Cc4ccccn4)c3C[C@H]2CN1C(=O)c1ccccc1`: “inactive”; `CN1CC[C@@]2(CCCN(C(=O)c3cccc(F)c3)C2)C1`: “inactive”.
On the same count and under the same terms, next, `CCCCOc1ccccc1N`: “inactive”.
As for `CCOC(=O)c1ccc(N)cc1`, the activity, negative = inhibition was -7.44% [at 25.6 µM] (inactive).
For `COc1ccc(CCn2c3c(c(=O)[nH]c2=O)C(NC(=O)c2cccs2)(C(F)(F)F)C(=O)N3)cc1OC` (stereo not given), the AC50 entry is “inactive”.
`CCCS(=O)(=O)N1CCCC(C(=O)NCCCN2CCN(c3cccc(Cl)c3)CC2)C1` (stereo not given): the AC50 was 5.62 µM (active).
Still for that read-out and setting: for `COc1ccccc1-n1c(SCC(=O)N2CCCC2)nc2cccnc21` the value was “inactive”; for `CS(=O)(=O)N1CCC2(CC1)CN(c1ccccc1)C2`, 1.26 µM (active).
Consider `C#CCn1c(=O)c2c(ncn2C)n(C)c1=O`, for which the AC50 entry was “inactive”.
For the molecule `CCn1c(=N)c(S(=O)(=O)c2ccc(F)cc2)cc2c(=O)n3ccccc3nc21`, the concentration at half-maximal activity (AC50) was 0.794 µM (active).
Same read-out and setting: for `CCNc1ncc2nc(-c3ccccc3)c(=O)n(C)c2n1` the value was “inactive”.
The same measure, in the same setting: for `COc1ccc(NC(=O)C(c2ccc(OC)cc2)N(C)C(=O)CNC(C)=O)cc1` (stereo not given) the value was “inactive”.
On the same count and under the same terms, next, `CCOC(=O)c1c(C(C)(C)C)oc2ccc(O)cc12`: 14.1 µM (active).
Take `C[C@@H]1Cc2ccccc2N1NC(=O)c1ccc(Cl)c(S(N)=O)c1` (stereo not given in full): the activity, negative = inhibition is -10.6% [at 25.6 µM] (inactive).
With `O=S(=O)(c1ccc(F)cc1)N1CCCC(CO)C1` (stereo not given), the AC50 result is “inactive”.
With `CCCCc1ccc(NC(=S)NCc2cccs2)cc1`, the AC50 is 4.47 µM (active).
`COc1ccc(CC(=O)NCc2ccccn2)cc1OC`: the AC50 result was “inactive”.
In the case of `CCN1C(=O)[C@H]2[C@H]3[C@H](O)[C@H](O)C/C(=N/O[C@@H](C)c4cn([C@H]5COC[C@H]5O)nn4)[C@@H]3CC[C@@H]2C1=O`, the activity, negative = inhibition is -1.04% [at 11.4 µM] (inactive).
As for `O=C(Nc1nnc(SCc2ccc(Cl)cc2)s1)c1ccco1`, the AC50 result was “inactive”.
On to `O=C(c1cccc(F)c1)N1CCC2(CC1)CCN(c1ccncc1)CC2`, for which the AC50 is 20 µM (active).
On the same count and under the same terms, next, `COc1cccc(C(=O)n2c(SC)nc3cc4c(cc32)OCCO4)c1`: “inactive”.
Take `COc1ccc(NC(=O)N2CCCC3(CCN(S(C)(=O)=O)CC3)C2)cc1`: the AC50 result is “inactive”.
On to `CCC(C)[C@H](NC(=O)Nc1ccc(Oc2ccccc2)cc1)C(=O)O` (stereo not given in full), for which the AC50 entry was “inactive”.
On the same count and under the same terms, for `COc1ccccc1OCC(=O)NNC(=O)c1cnccn1` the value was “inactive”; for `CN(C)c1ccc(-c2cc(NCc3cccnc3)ncn2)cc1`, “inactive”.
Still for that read-out and setting: for `CC(C)NC[C@@H](O)COc1cccc2ccccc12` the value was “inactive”; for `COCCNc1ncnc2ccc(-c3cccc(NS(C)(=O)=O)c3)cc12`, “inactive”.
The same measure, in the same setting: next, `Nc1ccc(CCNc2ncnc3c2ncn3[C@@H]2O[C@@H](CO)[C@H](O)[C@@H]2O)cc1`: “inactive”.
As for `CCc1cc2c(nc1CC)CCN(CC/C(C)=N/O[C@@H](C)c1cc(-c3c(C)cc(C)cc3C)no1)C2`, the activity, negative = inhibition is -13.3% [at 11.4 µM] (inactive).
With `c1ccc(CNc2ncncc2-c2ccoc2)cc1`, the AC50 was 20 µM (active).
On to `C#CCCCO/N=C1/C[C@@H](O)[C@@H](O)[C@@H]2[C@@H]3C(=O)N(CCC(=O)OCC)C(=O)[C@H]3CC[C@H]12`, for which the activity, negative = inhibition is 5.95% [at 11.4 µM] (inactive).
As for `Cc1cnc(CNc2ccnc(-c3ccoc3)n2)cn1`, the AC50 entry was “inactive”.
Still for that read-out and setting: for `CN1C(=O)NC(c2ccc(O)cc2)C(C(=O)c2cccs2)C1(O)C(F)(F)F` (stereo not given) the value was “inactive”.
For `COC(=O)c1nc(NC(=O)c2ccccc2)n[nH]1`, the AC50 entry is “inactive”.
On the same count and under the same terms, for `CN(C)Cc1ccccc1-c1nccc(N(C)Cc2ccco2)n1` the value was 0.794 µM (active).
Same read-out and setting: next, `N#Cc1ccc(-c2ccc(F)cc2)nc1Oc1ccc(Cl)c(Cl)c1`: “inactive”.
Still for that read-out and setting: next, `COc1ccc2oc(-c3ccc(C)c(NC(=O)c4ccc(N5CCOCC5)c([N+](=O)[O-])c4)c3)nc2c1`: “inactive”.
Consider `CC(=O)OCC1=C(C(=O)O)N2C(=O)[C@@H](NC(=O)CSc3ccncc3)[C@@H]2SC1`, for which the AC50 entry was “inactive”.
On the same count and under the same terms, for `CCOC(=O)Oc1c(OC)cc(C(=O)O[C@H]2C[C@H]3CN4CCc5c([nH]c6cc(OC)ccc56)[C@@H]4C[C@H]3[C@@H](C(=O)OC)[C@@H]2OC)cc1OC` the value was “inactive”; for `CC(C(=O)NC1CCCC1)N(C(=O)c1ccc(-c2ccccc2)[nH]1)c1ccccc1F` (stereo not given), “inactive”.
On the same count and under the same terms, next, `CCCOc1ccc(OCCNC2CCCC2)cc1`: 1.26 µM (active); `CCOc1cc(NC(=S)NCC2CCCO2)c(OCC)cc1NC(=O)c1cccc(C)c1` (stereo not given): “inactive”; `O=C(N/N=C/c1ccc(Cl)cc1Cl)Nc1ccccc1`: “inactive”.
As for `N[C@H](C(=O)O)c1ccc(O)c(C(=O)O)c1`, the AC50 result was “inactive”.
Regarding `COc1ccc(O)c(/C=N/NC(=O)c2ccc(OCc3cccc(Br)c3)cc2)c1`, the AC50 result is “inactive”.
`O=C(c1cnccn1)N1CCC2(CC1)CN(c1ccncc1)C2`: the AC50 entry is “inactive”.
On the same count and under the same terms, next, `CCn1c(=O)[nH]c2ccccc2c1=O`: “inactive”.
Consider `Clc1ccccc1CNCC1CCC(CNCc2ccccc2Cl)CC1` (stereo not given), for which the AC50 is 12.6 µM (active).
On the same count and under the same terms, next, `N#CCCn1c(=O)cnc2cnc(Oc3ccccc3)nc21`: “inactive”; `COc1ccccc1C(=O)O/N=C1/CCCc2c1ccc(OC)c2[N+](=O)[O-]`: “inactive”.
Still for that read-out and setting: for `CCc1ccc(N(C(=O)c2snc(C(N)=O)c2N)C(C(=O)NCCC(C)C)c2c[nH]c3ccccc23)cc1` (stereo not given) the value was “inactive”; for `O=C(N/N=C/C=C/c1ccc([N+](=O)[O-])cc1)c1cccs1`, “inactive”.
On to `Cn1sc(NC(=O)c2ccccc2)nc1=O`, for which the AC50 result is “inactive”.
The same measure, in the same setting: for `COc1ccccc1NC(=O)CN1CCN(c2ccccc2F)CC1` the value was “inactive”; for `CC(=O)Nc1c(I)c(C(=O)N[C@H]2[C@@H](O)[C@H](O)[C@H](CO)O[C@@H]2O)c(I)c(N(C)C(C)=O)c1I`, “inactive”.
For `CCCN(C/C=C\I)[C@@H]1CCc2cccc(O)c2C1`, the AC50 result was “inactive”.
On the same count and under the same terms, next, `Cc1ccc(S(=O)(=O)/C=C\C#N)cc1`: 0.0158 µM (active); `COc1ccc(-n2c(-c3cnccn3)n[nH]c2=S)cc1`: “inactive”.
As for `CC(=O)/C(=C\c1ccccc1F)C(=O)c1ccccc1`, the activity, negative = inhibition is -1.17% [at 11.4 µM] (inactive).
In the case of `Cc1ccc(NC(=O)C(C)N2C(=O)C3C4CC(C(Br)C4Br)C3C2=O)cc1` (stereo not given), the AC50 result was “inactive”.
As to `COc1ccc2ccccc2c1/C=C\C(=O)c1ccccc1`, the activity, negative = inhibition was 7.33% [at 11.4 µM] (inactive).
`CC(O)(CS(=O)(=O)Cc1ccccc1Cl)C(=O)Nc1cccc(C(F)(F)F)c1` (stereo not given): the AC50 entry is “inactive”.
For `NC(=O)Nc1n[nH]c(-c2ccccc2)n1`, the activity, negative = inhibition was 9.86% [at 11.4 µM] (inactive).
In the case of `COC(=O)N1CCC2(CC1)CN(C(=O)Nc1ccccc1)C2`, the AC50 result is “inactive”.
Consider `CN(C)CCCNC(=O)CCc1nc2ccccc2c(=O)[nH]1`, for which the AC50 result was “inactive”.
`c1ccc(Oc2cc(-c3ccccc3)ncn2)cc1`: the AC50 result is “inactive”.
Take `COc1cccc(Nc2ncc3nc(CCc4ccccc4)c(=O)n(CCC#N)c3n2)c1`: the AC50 entry was “inactive”.
Still for that read-out and setting: next, `COc1ccc(S(=O)(=O)NCc2ccc(C(=O)N3CCN(c4ccccn4)CC3)cc2)cc1`: “inactive”.
Same read-out and setting: for `CC1(C)Oc2cc(N)c([N+](=O)[O-])cc2O1` the value was “inactive”; for `COc1ccc(NC(=O)C23CC4CC(C2)CC(n2cnc(Br)n2)(C4)C3)c(C)c1`, “inactive”; for `N[C@@H](Cn1cc(I)c(=O)n(Cc2ccc(C(=O)O)cc2)c1=O)C(=O)O`, 2.51 µM (active).
Consider `O=C(CCNC(=O)c1ccc(Br)o1)NCc1ccccn1`, for which the AC50 entry is “inactive”.
The same measure, in the same setting: next, `S=C(Nc1ccccc1)Nc1ccc(OCc2ccccc2)cc1`: “inactive”.
Same read-out and setting: next, `O=C(CS(=O)c1cccc(Cl)c1)Nc1ccccc1Cl` (stereo not given): “inactive”; `O=C(Nc1ncc(Cc2cc(Cl)ccc2Cl)s1)c1ccc([N+](=O)[O-])cc1`: “inactive”.
Still for that read-out and setting: for `O=C(CN1CCN(c2ccc(Cl)cc2)CC1)Nc1ccc(F)c(F)c1` the value was 3.55 µM (active).
For `C[C@@]12CCC(=O)C=C1CC[C@@H]1[C@@H]2[C@H](O)C[C@]2(C)[C@@H]1CC[C@]2(O)C(=O)CO`, the activity, negative = inhibition was 2.89% [at 25.6 µM] (inactive).
In the case of `COc1ccc(-n2c(=O)c(C)nc3cnc(Nc4ccccc4)nc32)cc1`, the AC50 entry is “inactive”.
`COC(=O)[C@@]1(Cc2ccc(F)cc2)[C@@H]2[C@@H](CC(=O)[C@H]2CC(=O)C(=O)N(C)C)CN1C(=O)c1ccccc1`: the AC50 entry is “inactive”.
For `CN1CCC(=NNC(=O)CSCc2ccccc2)CC1`, the AC50 result was “inactive”.
As for `Cc1cc(NC(=O)CSc2nnc(-c3ccccc3)n2Cc2ccco2)no1`, the AC50 entry was “inactive”.
On the same count and under the same terms, next, `CCOC(=O)C1=C[C@@]2(CC)CCCN3CCc4c(n1c1ccccc41)[C@H]32`: 6.31 µM (active) and inactive; `CN(C)c1ncnc2ccc(-c3ccccc3C#N)cc12`: “inactive”.
On the same count and under the same terms, next, `Clc1ccc(/C=N/Nc2nnc(-c3ncc[nH]3)c3ccccc23)cc1`: “inactive”.
On to `c1ccc(-c2nc(-c3cccs3)[nH]c2-c2ccccc2)cc1`, for which the AC50 entry was “inactive”.
The same measure, in the same setting: for `COc1ccccc1-c1nccc(NCc2cccc(C)c2)n1` the value was 1.58 µM (active); for `COC(=O)CNC(=O)C(C)NC(=O)CNC(=O)OCc1ccccc1` (stereo not drawn) (Cbz-Gly-[ξA]-Gly-OMe), “inactive”.
Take `Cc1cccc(N2CCN(c3ccc(NC(=O)/C=C(/C(=O)O)c4ccccc4)cc3)CC2)c1`: the AC50 result was “inactive”.
Consider `O=C(NCCCN1CCN(C2CCCCC2)CC1)Nc1ccccc1C(F)(F)F`, for which the half-maximal activity concentration (AC50) was 5.01 µM (active).
As to `CSC(=NC#N)N1CCN(c2ccc(Cl)cc2)CC1`, the half-maximal activity concentration (AC50) is 0.316 µM (active).
On to `COc1cccc(Nc2ncc3nc(C)c(=O)n(CCc4ccccc4)c3n2)c1`, for which the AC50 entry was “inactive”.
In the case of `Cc1c(Br)c([N+](=O)[O-])nn1C(C)C(=O)Nc1nccs1` (stereo not given), the AC50 result is “inactive”.
In the case of `Cc1cc(SC(C)C(=O)Nc2c(C)n(C)n(-c3ccccc3)c2=O)nc2ccccc12` (stereo not given), the AC50 entry is “inactive”.
The same measure, in the same setting: next, `CCc1ccc(OCC(=O)NNC(=O)CSc2ncnc3sc(C)c(C)c23)cc1`: “inactive”; `C[C@H](NCCC(c1ccccc1)c1ccccc1)c1ccccc1`: 0.158 µM (active).
The same measure, in the same setting: for `Cc1ccc(C(=O)O)cc1N1C(=O)c2cccc3cc(Br)cc(c23)C1=O` the value was “inactive”.
